From the supplement of paper PMC6555819

Assays:
Experiment in all cases: PBM binding z-score (relative to random genomic background probes); higher = stronger binding; sequences stand for … in GC…GCGATTGACAGCGTAGAATGAAGG
[1] = test system: RARb homodimer (NR concentration 270 nM)
Outline: (§1)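 Random background probes are the reference for binding z-scores. These scores derive from regression-normalized fluorescence on custom Agilent 4×180K protein-binding microarrays incubated 1 h with ligand-free nuclear receptor dimers. Binding was detected with antibodies against each partner (one per run).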

[2] = test system: RARg:RXRa (NR concentration 270 nM, RXRa partner concentration 90 nM)
Outline: as §1

[3] = test system: RARg homodimer (NR concentration 270 nM)
Outline: as §1

[4] = test system: RXRa DBDmut IVT, anti-RXR (DBD mutation: RXRa K156A/R161A, NR concentration 90 nM)
Outline: as §1

[5] = test system: RXRa homodimer (NR concentration 180 nM)
Outline: as §1

[6] = test system: THRa:RXRa (NR concentration 90 nM, RXRa partner concentration 90 nM)
Outline: as §1

[7] = test system: THRa homodimer (NR concentration 90 nM)
Outline: as §1

[8] = test system: VDR homodimer (NR concentration 270 nM)
Outline: as §1

Sequence | PBM binding z-score [1] | PBM binding z-score [2] | PBM binding z-score [3] | PBM binding z-score [4] | PBM binding z-score [5] | PBM binding z-score [6] | PBM binding z-score [7] | PBM binding z-score [8]
GCTAGTTGGTCAGTCAAAGGTCACACACCGGTCG | 5.2 | 5.9 | 4.85 | 0.537 | 5.93 | 3.52 | 1.59 | 1.47
TAGCCTAGGTCATTCAGGGGCCAGTGTAGAAAGC | 3.6 | 6.11 | 4.75 | 1.83 | 3.15 | 3.58 | 0.809 | 1.58
GTACCAACGTGAATAGGTCGTTGATGAGTAGGCG | 0.16 | 0.141 | 0.237 | -0.361 | 0.489 | -0.22 | -1.03 | -0.24
ACTATTAGTTGACTTAGGGCGACCGATACGACGC | 0.553 | 0.564 | 0.841 | 1.02 | 0.421 | 1.12 | 0.262 | 0.166
CCTGCTTGGTCAATGGTCAGCTAAAGCAGCTCGC | 0.507 | -0.324 | 0.0947 | 0.0969 | -0.389 | -0.501 | -0.238 | -0.585
CAAACTAGGTCGAGGTCAAAGTCGGTTTGTGCCA | 4.43 | 5.24 | 4.79 | 2.93 | 5.63 | 4.31 | 3.49 | 5.19
AGAATGAGGTTAAGATCAGAGAAACAGAATACAT | 0.686 | 2.05 | 1.45 | 0.652 | 2.36 | 2.29 | 0.47 | 0.291
CCTTCTAGGTCATGGTCAGCTAATCTACAGTATG | 3.46 | 4.02 | 5.08 | 2.02 | 3.37 | 3.45 | 2.5 | 0.794
TCTATCAGTTGATTAGGGCAACCGAAACAGCGGA | 0.548 | 0.522 | 0.467 | 0.825 | 0.276 | 0.643 | -0.0881 | -0.1
TCATATCGGTAATACAGGTGAAAGTCGGCATCTA | 0.531 | 0.354 | 0.441 | 1.09 | 0.783 | 0.59 | 0.42 | 0.435
AGAATGAGGTTAGACGTAGATCAGGGAAGAAAGT | 0.932 | 0.987 | 0.859 | 0.209 | 1.17 | 1.55 | 0.554 | 0.591
TAGCCTAGGTCGTGGGCCAGTATACCACGCGAAC | 0.693 | 0.842 | 0.996 | -0.872 | 0.851 | 0.795 | -0.254 | -0.53
CCTCGGAGGACAGAAGGTCAGAGATGTCCGCTTT | 3.39 | 3.26 | 3.21 | -0.0318 | 1.74 | 2.05 | -0.116 | 0.382
ATCTCTAGGGAAAGTTCAGTGAAAGATCGATAGA | 2.2 | 2.01 | 2.11 | 1.12 | 1.21 | 0.605 | 0.0589 | 1.68
TCTGCTAGGTCAGTCGGTCAGCTAACGAGCTGCC | 3.32 | 3.52 | 4.64 | 0.278 | 1.08 | 1.17 | 0.0132 | -1.13
CGAACTAGGTCAGAACAGGACAGCGAAGGATGAT | 2.08 | 2.39 | 3.18 | 0.432 | 1.39 | 3.82 | 0.236 | -0.0467
CAAACTAGGTCAAGGTCAGAGTCGGTTTGTGCCA | 4.8 | 5.32 | 6.42 | 2.33 | 4.6 | 4.29 | 3.28 | 2.79
CCTTACGGGTCACTGACAGGTTTTAGCATTTGGA | 3.06 | 4.89 | 4.41 | 1.81 | 4.92 | 2.53 | 0.0377 | 1.01
CCGACTGGGGCAGAAAGGTTATCATACCATCCGG | 1.91 | 1.48 | 1 | -0.376 | 1.67 | 0.759 | -0.293 | -0.196
CCTACTGGACCATCAGGTCATTGATATCAACGTT | 2.7 | 1.67 | 1.56 | 1.08 | 1.37 | 3.38 | 3.78 | 2.38
ACTCAAAGTTCATCTAGGTAACGTAAGATATGCT | 4.25 | 5.51 | 6.3 | 4.87 | 4.62 | 3.37 | 0.619 | 5.89
ATATGTAGGTTACTTCCGGGTCATTCAGGCTATG | 3.02 | 3.9 | 2.02 | 1.23 | 3.02 | 3.91 | 2.57 | 2.58
ATCTCTAGGTAAGACTCAGTTCATTGAAGAACGC | 0.892 | 0.375 | 0.586 | 1.31 | 0.538 | 1.58 | 0.923 | 3.67
CAGCCTAGGTCAGAGCCAGTATAGGAGGAACGTT | 2.13 | 2.87 | 3.5 | 0.588 | 1.5 | 1.76 | 0.271 | -0.348
CGTCCAAGGTCAGAGAGATCAGTGAATGCCGAGT | 3.33 | 4.47 | 5.03 | 2.73 | 3.39 | 3.31 | 1.57 | 1.58
CCAGACAGGTGAAAGGTAACTCATTCTGGTACGC | 0.992 | 1.41 | 0.877 | 0.192 | 2.12 | 1.13 | 0.167 | 0.0322
TATACAGGGTCAAAGGCCATAGTACGAATGTCGA | 3.79 | 5.96 | 5.29 | 3.05 | 7.75 | 3.78 | 0.843 | 3.25
TCATATAGGTAAATGCTCGGTGAAAGTCCGATCT | 0.197 | 0.387 | 0.081 | 1.45 | 0.76 | 0.193 | 0.208 | 0.375
